Source: PubChem BioAssay AID1663 (Broad Institute, 2009)
Screen size: about 300,000 compounds; about 660 (0.22%) were called active. Many of the other results were omitted from the sample, so actives are more common in it than they were. Values without a mark were called inactive.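 Rule for the calls: active = mean replicate score, as percent of positive control, at or above 50; inconclusive = mean below 50 but at least one replicate at or above 50; inactive = mean and every replicate below 50.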

experiment: inhibitors of platelet dense granule secretion, primary screen, cell-based, MLPCN, human platelets (AID 1663); conditions: human platelet-rich plasma, SFLLRN dense granule ATP release, luminescence; hits give high values;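 compounds screened at 7.5 µM in platelet-rich plasma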

| Compound | inhibition |
| --- | --- |
| CC[n+]1cc(C)ccc1/C=C/c1ccc(N(C)C)cc1 | 9.22% |
| Cc1c(Cl)cccc1NC(=O)NCc1ccc(C)n1C | -4.12% |
| Cc1ccc(C)c(OCCC(=O)OCC(=O)N2CCN(c3ccccc3)CC2)c1 | -18.4% |
| CCN1CCN(C(=O)C2CCCN(S(=O)(=O)c3ccc(OC)c(OC)c3)C2)CC1 (stereo not given) | 5.04% |
| CCC(C)(C)NC(=O)CN(C(=O)CCC(=O)Nc1cc(C)ccn1)c1ccc2c(c1)OCCO2 | 0.138% |
| CCN(CC)C(=O)Oc1ccc(Br)cc1C(=O)Nc1ccc(F)c(Cl)c1 | -3.91% |
| CCOC(=O)C1C(c2ccc(O)cc2)NC(=O)NC1(O)C(F)(F)F (stereo not given) | -5.44% |
| CCn1c(SCC(=O)NC2CCCC2)nnc1-c1ccoc1C | -1.97% |
| O=C(Oc1ccc(-c2nc(-c3ccccn3)no2)cc1)c1ccccc1 | 83.2% (active) |
| Cc1cnc(NC(=O)c2ccc(Cl)nc2)s1 | -2.29% |
| CN(C)NC(=O)C(NC(=O)c1ccc(N)cc1)C12CC3CC(CC(C3)C1)C2 (stereo not given) | -0.607% |
| COc1cccc(C(=O)c2cc3ccc(O)cc3oc2=O)c1 | 69.5% (active) |
| Cc1csc(Nc2ccc(Cl)cc2)[n+]1-c1ccc(Cl)cc1 | -1.67% |
| CCc1ccc(-c2nc(SCC(=O)NC3CCCC3)n[nH]2)cc1 | -5.4% |
| Cc1c(C#N)c(NC(=O)c2ccccc2)n(Cc2ccccc2)c1C | -12.1% |
| COc1ccc(S(=O)(=O)NC(C)C(=O)Nc2cccc([N+](=O)[O-])c2)cc1 (stereo not given) | 3.55% |
| COc1ccc(/C(C)=N/NC(=O)c2ccc3nc[nH]c3c2)cc1 | 8.86% |
| O=C(Cc1cccs1)Nc1nnc(SCc2ccc(F)cc2)s1 | -6.18% |
| C=CCn1c(-c2ccc(Cl)cc2)ccc(C#N)c1=O | 1.51% |
| O=C1/C(=C/c2ccc(F)cc2)SC(=S)N1NS(=O)(=O)c1ccccc1 | -3.17% |
| O=C(Nc1nnc(C2CC2)s1)c1ccccn1 | -0.73% |
| COc1ccc(NC(=O)c2cc(-c3ccc(C)cc3)on2)cc1 | 7.98% |
| COc1ccc(-c2cn3ccsc3n2)cc1 | 16.7% |
| Cc1ccc(-c2nc3ccccc3[nH]2)cc1N | 17.1% |

| Compound | inhibition |
| --- | --- |
| O=C(CSc1nnc(SCc2ccc(F)cc2)s1)Nc1ccc(C(=O)O)cc1 | 65.9% (active) |
| CN(CCO)c1ccc(/C=N/Nc2nncc3ccccc23)cc1 | 76.1% (active) |
| COc1cc(/C=N/Nc2nn3cnnc3c3ccccc23)cc(OC)c1OC | 11.5% |
| Cc1nn(C)c(Cl)c1CN1CCC(Oc2ccc(C(=O)N3CCCC3)cc2)CC1 | 0.366% |
| CNC(=O)C1CC(=O)N(Cc2ccc3c(c2)OCO3)C(=Nc2ccc(F)cc2)S1 (stereo not given) | -5.44% |
| CCOC(CNC(=O)C(=O)NCC(c1ccco1)N1CCN(c2ccc(OC)cc2)CC1)OCC (stereo not given) | -9.05% |
| CCOC(=O)c1ccc(NC(=O)Cn2cnc3cc(C)c(C)cc32)cc1 | 9.16% |
| CCCC(C)C(=O)OCC(=O)Nc1c(Br)cc(C)cc1Br (stereo not given) | 20.5% |
| CC(=O)N1CCN(CC(c2ccccc2)c2ccccc2)CC1 | 7.74% |
| CC(=O)N/C(=C\c1ccccc1)C(=O)OC(C)C(=O)N(C)c1ccccc1 (stereo not given) | -1.59% |
| C/C(=N\NC(=O)c1cc2c(s1)CCC(C)C2)c1cccnc1 (stereo not given) | 9.94% |
| COc1ccc(NC(=O)CC(NC(C)c2ccccc2)C(=O)O)cc1 (stereo not given) | -14.9% |
| Cc1cccc(Cn2c(N3CCN(c4ccccc4)CC3)nc3c2c(=O)n(C)c(=O)n3C)c1 | 1.96% |
| Cc1onc(C(=O)Nc2ccc3c(c2)OCO3)c1[N+](=O)[O-] | 75.7% (active) |
| Cc1c(C(=O)NCCN2CCOCC2)sc2nc(-c3ccc(F)cc3)cn12 | 10.4% |
| COc1ccccc1-n1c(-c2cc(-c3ccco3)[nH]n2)n[nH]c1=S | 3.67% |
| COc1cccc(C(=O)Nc2ccc(N3CCCC3)cc2)c1 | 87.6% (active) |
| Cc1ccc(NC(=O)OCc2cncs2)cc1 | -1.58% |
| CCOc1ccc(C(=O)Nc2ccc(S(=O)(=O)NCC3CCCO3)cc2)cc1OCC (stereo not given) | -1.27% |
| Brc1ccc(C2CC(c3ccccc3)=Nc3ccccc3N2)cc1 (stereo not given) | 7.02% |
| COc1cc(OC)cc(-c2nnc(SCC(=O)Nc3ccc(C(=O)O)cc3)s2)c1 | -1.66% |
| Cc1cc(C)cc(OCC(=O)O/N=C(\N)Cc2ccc([N+](=O)[O-])cc2)c1 | 1.64% |
| COC(=O)CN1C(=O)C(C)(C)Oc2ccc(C(=O)Nc3cccc(OC)c3)cc21 | -3.5% |
| Cc1ccc(S(=O)(=O)c2nc(NCCCn3ccnc3)sc2Cl)cc1 | -1.94% |

| Compound | inhibition |
| --- | --- |
| Cc1nc2cc(NC(=O)NC3CC3)ccc2n1C | -7.31% |
| COc1cc2c(cc1OC)CN(CC(=O)Nc1ccc(F)cc1)CC2 | 7.57% |
| CCOc1ccc(S(=O)(=O)N2CCC(C(=O)NCc3ccccn3)CC2)cc1Cl | -1.17% |
| COc1ccc(C(=O)COC(=O)c2ccc3ccccc3n2)cc1 | -2.98% |
| CCCCNC(=O)C1(c2ccc(OC)cc2)CCOCC1 | 4.45% |
| COc1ccc(NC(=O)CC2C(=O)OCC3CCCCN32)cc1Cl (stereo not given) | 7.17% |
| COc1cc(SC)ccc1C(=O)Nc1cc(C)ccn1 | 5.66% |
| Cc1ccnc(NC(=O)CNC(=O)c2ccccc2)c1 | -2.51% |
| Cn1c(-c2ccco2)nc2cc3ccccc3cc21 | 66.2% (active) |
| C=CCN(C(=O)Nc1ccc2c(c1)nc(C)n2C)c1ccccc1 | 3.61% |
| OC(CNCc1ccc(Cl)c(Cl)c1)c1ccccc1 (stereo not given) | 52.7% (active) |
| COc1cccc(C(=O)NNC(=O)c2cccc(F)c2)c1 | -6.44% |
| O=S(=O)(Nc1ncccn1)c1ccc(NS(=O)(=O)c2cccc(Cl)c2Cl)cc1 | 1.24% |
| O=[N+]([O-])c1ccc2c(c1)Nc1nc3ccccc3nc1N2 | -4.77% |
| CCCC(=O)Nc1cccc(NC(=S)NC(=O)C(C)Oc2ccc(Cl)cc2Cl)c1 (stereo not given) | 4.37% |
| O=C(CCn1nnnc1CN1CCOCC1)N1CCC(c2ccccc2Cl)C1 (stereo not given) | 2.44% |
| COc1ccc(-c2cc(-c3ccc(N)cc3)nc(N)c2C#N)cc1OC | 0.00483% |
| Cc1ncn2cc(-c3ccc(Cl)cc3Cl)[nH]c(=O)c12 | -3% |
| COc1ccc(CCN2C(=O)N(c3ccc(OC)cc3)C(=O)C2CC(=O)Nc2ccc(OC)cc2)cc1 (stereo not given) | -2.02% |
| CCOC(=O)C1C(c2ccc(Cl)cc2)NC(=S)NC1(O)C(F)(F)F (stereo not given) | -3.31% |
| COc1ccc(C2=NS(=O)(=O)N(C)C(C(=O)N(C)Cc3ccccc3)=C2)cc1 | 0.338% |
| CC(C)(CNCC(O)c1ccccc1)N1CCOCC1 (stereo not given) | 1.36% |
| COc1ccc(NC(=O)/C(Cl)=C(/Cl)S(=O)Cc2ccc(C)cc2)cn1 (stereo not given) | 59% (active) |
| COc1cc(/C=N/NC(=O)c2ccc(N3CCCC3=O)cc2)ccc1O | -4.06% |

| Compound | inhibition |
| --- | --- |
| Cc1nc(N)c(Br)c(C)c1Br | -11.2% |
| O=C(CCN1CCc2ccccc2C(O)(c2ccccc2)C1)c1ccc2c(c1)OCCO2 (stereo not given) | -76.9% |
| CCN1C(=NCc2ccc(OC)cc2)N[C@@H](CCc2ccccc2)[C@H](C(=O)NCc2ccc(OC)cc2)[C@H]1C | 9.74% |
| CCN(CC(=O)NCc1cccs1)S(=O)(=O)c1ccc(NC(C)=O)cc1 | -21.6% |
| CCOC(=O)N1CCN(C(=O)c2ccc3c(=O)n(CCc4ccc(OC)c(OC)c4)c(=O)[nH]c3c2)CC1 | -6.61% |
| Cc1cccc(NC(=O)CCn2c(=O)oc3ccccc32)c1 | 8.63% |
| COc1ccc(C(=O)NC2CC2)cc1OC1CCN(C/C=C/c2ccccc2)CC1 | -4.81% |
| CCCCn1c(N)c(N(CCC(C)C)C(=O)c2ccc(COc3ccccc3)o2)c(=O)[nH]c1=O | -0.548% |
| COc1ccc(-c2nc(N)sc2C2(O)C(=O)Nc3c(Br)cc(F)cc32)cc1OC (stereo not given) | 7.83% |
| Cc1sc2ncn(CC(=O)NCCCC(=O)N(C)Cc3ccccc3)c(=O)c2c1C | 10.8% |
| CC(C)Oc1ccc(CCc2n[nH]c(=S)n2Cc2ccccc2)cc1 | -6.11% |
| O=C(Oc1ccc(Br)cc1)c1cccnc1 | 3.93% |
| COc1ccc(CNC(=O)c2cc(C(=O)C3CC3)c[nH]2)cc1 | -3.25% |
| CCCCc1ccc(S(N)(=O)=O)cc1 | 5.59% |
| COCCNC(=O)NC(=O)COC(=O)C1(c2ccc(Cl)cc2)CC1 | 11.8% |
| COc1cccc(N2CCN(c3ccc4nnc(CCC(=O)N5CCN(C)CC5)n4n3)CC2)c1 | 7.34% |
| COc1ccc(C(=O)Nc2cccc(NC(=O)c3ccc(OC)cc3OC)n2)c(OC)c1 | 10.1% |
| Cc1cc(C(F)(F)F)nn1-c1nc(-c2ccco2)cc(C(F)(F)F)n1 | 0.688% |
| COc1cccc(CNC(=O)CCCC(=O)Nc2cccc([N+](=O)[O-])c2)c1 | 6.93% |
| CC(=O)Nc1ccc(CN2CCC(Oc3ccc(C(=O)N4CCCC4)cc3)CC2)cc1 | -7.89% |
| CCOC(=O)c1cc2cc3ccccc3cc2oc1=O | 8.56% |
| CC1CCC2(CC1)NC(=O)N(Cc1nnc(-c3cccs3)o1)C2=O (stereo not given) | 3.04% |
| OC(c1nc2ccccc2[nH]1)C(O)C(O)C(O)c1nc2ccccc2[nH]1 (stereo not given) | -3.4% |
